# High-throughput results from PubChem BioAssay.
# An excerpt weighted towards active compounds, which were near 15% of everything screened.
# HCMV antiviral: human cytomegalovirus inhibition. HFF cells, HCMV-luciferase reporter, 72 h; hits give low values. activity change, negative = inhibition, % at 57.5 µM. hit rate 4.5% among 410,000; in the data active = activity change below about -60%; inconclusive = no clear call, values can overlap the other calls; inactive = above about -39%; note: % is set by controls: 0 for no effect and ±100 for the full control effect
#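 Cell-based, HFFs, 1000 cells/well, 16 h 37C; cpds in DMSO + HCMV-luc, MOI 1 PFU/cell; 72 h 37C; OneGlo luminescence after 5 min RT; norm. to buffer vs Salinomycin 10uM.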
# Sm TGR inh: S. mansoni TGR enzyme inhibition; Q962Y6; purified TGR, DTNB reduction, TNB absorbance 405 nm; Potency, µM (doses to about 114 µM), for the others: at the top dose activity change, negative = inhibition, usual class: inhibitors; hit rate 3% among 360,000; note: potency is the fitted concentration of half-maximal effect; % is set by controls: 0 for no effect and ±100 for the full control effect; nearly all actives have a fitted effect of over 60% in size
#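 First, TGR (20 nM dispensed) and NADPH were mixed with compound. Second, a 15 min room-temperature incubation followed. Third, further NADPH and then DTNB were added to start the reaction. Finally, TNB absorbance was monitored kinetically.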
# Pf growth 48h: inhibits P. falciparum growth in the first generation, 48 h; P. falciparum luciferase growth in erythrocytes, 48 h; Potency, µM (top dose mostly 28.7 µM), for inactives: top-dose activity change, negative = inhibition, actives largely listed as inhibitors; hit rate 5.9% among 310,000; note: potency is the fitted concentration of half-maximal effect; % is set by controls: 0 for no effect and ±100 for the full control effect
#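 First compound was added to culture medium, then infected red cells at 0.1% parasitemia and 2% hematocrit (final). After incubation at 37 C under 5% CO2, luciferase detection reagent was dispensed and light output recorded.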
# HCV inh: inhibitors of hepatitis C virus infection. Huh7.5.1 HCVcc-Cre infection, luciferase reporter, 44 h. AID 651820. hit rate 3.4% among 340,000. Potency, µM (series often up to 41.8 µM), for inactives: at the highest dose activity change, negative = inhibition, actives largely listed as inhibitors; note: potency is the fitted concentration of half-maximal effect; % is set by controls: 0 for no effect and ±100 for the full control effect
#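 1,000 cells/well; 4 h culture; + compound; + HCVcc-Cre (~0.5 moi); 44 h; luciferase substrate, RT 15 min; read 15 sec.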
# Pf growth 96h: P. falciparum growth inhibition at 96 hours; P. falciparum luciferase reporter growth, 96 h; hit rate 6.9% among 320,000; AID 504834; Potency, µM (titrated, usually from 28.7 µM), without a hit: at the top dose activity change, negative = inhibition, hits mostly inhibitors; note: potency is the fitted concentration of half-maximal effect; % is set by controls: 0 for no effect and ±100 for the full control effect
#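 Luminescence readout: decreased luciferase signal marks inhibited growth of reporter-expressing P. falciparum in infected red cells (2% hematocrit, 0.05% parasitemia final), exposed to compound two generations (96 h, 37 C, 5% CO2).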
# SARS PLP yeast: blocks SARS-CoV papain-like protease in a yeast assay; hit rate 0.19% among 330,000; S. cerevisiae expressing SARS-CoV PLpro, growth rescue; Potency, µM (series often up to 32.9 µM), inactives show at the top dose activity, positive = growth rescue, most hits filed as activators; AID 485353; calls by dose curve; note: potency is the fitted concentration of half-maximal effect; 0% is about no effect; nearly all actives have a fitted effect of over 55% in size
# * = called active by the depositor; ? = inconclusive; . = not tested or not shown. Unless noted, calls come from the whole dose curve; as a rule, active = well fitted curve in the direction sought with a large enough effect; inconclusive = small, poorly fitted or top-dose-only effect, or another doubt; inactive = no such curve, though single readings can be large; an effect the other way counts as inactive or inconclusive.
SMILES,HCMV antiviral,Sm TGR inh,Pf growth 48h,HCV inh,Pf growth 96h,SARS PLP yeast
CCOc1ccc(CCNC(=O)CS(=O)(=O)Cc2nc(-c3ccccc3F)oc2C)cc1,-66*,?,-19%,10µM*,?,9%
CN1C(=O)N(C)C(=O)C2(Cc3cc(NC(=O)c4ccccc4)ccc3N3CCCC32)C1=O (configuration not stated),15,?,9.3µM*,8%,10µM*,1%
CC(=O)c1ccc(Sc2ccccn2)c([N+](=O)[O-])c1,-8,8%,14%,14%,9%,1%
CCCCn1c(=O)[nH]c(=O)c2c1nc(-c1ccccc1F)n2Cc1ccccc1OC,1,-8%,?,10µM*,?,2%
O=C(CSc1c2c(nc3ccccc13)CCC2)Nc1ccc(F)cc1F,-19,1%,.,.,.,.
C/C=C\C=C\C(=O)N1CC2(CC(c3cccc(NC(=O)CC(c4ccccc4)c4ccccc4)c3)=NO2)C[C@H]1C(N)=O (some centres not stated),.,7.1µM*,?,-18%,?,2%
Cc1ccccc1NC(=O)/C(=C/c1ccco1)c1ccccc1,-104*,?,.,-14%,?,-5%
COc1ccc(C(=O)COC(=O)c2cc([N+](=O)[O-])ccc2N2CCOCC2)c(OC)c1,18,-4%,-8%,1µM*,2%,5%
C[C@@H]1CN([C@@H](C)CO)S(=O)(=O)c2ccc(Br)cc2O[C@@H]1CN(C)C(=O)c1ccccn1,24,.,.,.,.,.
O=C(N/N=C/c1c(Cl)cccc1Cl)c1cccc(F)c1,-11,35µM*,33%,-6%,9%,?
COc1ccc2cc3cc(C(=O)NCCCN4CCC(C)CC4)oc3nc2c1,.,2%,?,?,-31%,2%
O=C(N/N=C/c1ccccc1OCC(=O)N1CCCC1)C(=O)Nc1ccccc1F,13,-2%,48%,3%,48%,-3%
CC(NC(=O)c1cccc(S(=O)(=O)N2CCN(C)CC2)c1)c1ccc(Cl)cc1Cl (configuration not stated),-34,-4%,?,?,-40%,1%
CC(=O)c1ccc(NC(=O)CCS(=O)(=O)c2ccc3c(c2)n(C)c(=O)c(=O)n3C)cc1,.,40µM*,40%,17%,9.3µM*,8%
Cc1nnc(SCC(=O)Nc2sc3c(c2C#N)CCCC3)[nH]c1=O,-17,-2%,7%,-4%,15µM*,0%
CN1CCN(C(c2ccc(F)cc2)c2ccc3cccnc3c2O)CC1 (configuration not stated),.,.,.,10%,.,.
COC(=O)c1ccc(CSc2ccccc2NC(=S)Nc2cccc(SC)c2)o1,-18,.,.,.,.,.
O=C1CC(N2CCN(Cc3ccccc3)CC2)C(=O)N1c1ccc2c(c1)OCCO2 (configuration not stated),26,56µM*,5%,-8%,.,-3%
O=C(N/N=C/c1ccccn1)c1cc(-c2ccncc2)nc2ccccc12,-25,-3%,?,32%,?,-1%
CNc1ccccc1C(C)(C)c1cc(-c2cccc(Br)c2)no1,?,1%,?,?,?,-11%
CCOC(=O)CNC(=O)CSc1nc(N)cc(N)n1,35,9%,-4%,12%,10µM*,5%
CC(C)(C)n1ncc2c(=O)n(CC(=O)OCc3ccccc3)cnc21,?,3%,109%,12%,-28%,-4%
Cc1c(OC(C)C(=O)N2C[C@H]3C[C@@H](C2)c2cccc(=O)n2C3)ccc2c3c(c(=O)oc12)CCC3 (some centres not stated),115,-18%,-19%,?,10µM*,-15%
CCN(Cc1cc2ccccc2[nH]c1=O)S(=O)(=O)c1ccccc1,?,5%,1%,?,-23%,2%
Cc1sc2nc(-c3ccccn3)[nH]c(=O)c2c1-c1ccccc1,-61*,9%,1.5µM*,10µM*,?,-3%
NC(=O)c1nsc(C(=O)N(c2ccccc2)C(C(=O)NCC2CCCO2)c2cccs2)c1N (configuration not stated),-19,1%,-3%,-5%,?,1%
O=C(CSc1ccccc1)Nc1ccc2c(c1)OCCO2,65,?,298%,18%,8.3µM*,-2%
CN(C)c1ccc2nc3ccc(=O)cc-3sc2c1,-78*,.,.,.,.,.
